Sampled rows, rich in hits. Any-hit rate of the full collection: about 13%.
HCMV antiviral: qHTS Assay for inhibitors of the human cytomegalovirus (HCMV) | AID 1259415, 2018 | actives 4.5% (n = 410,000) | activity change, negative = inhibition, % at 57.5 µM | HFF cells, HCMV-luciferase reporter, 72 h; stronger effect = lower value; in the data active = activity change below about -60%; inconclusive = no clear call, values can overlap the other calls; inactive = above about -39%
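Human foreskin fibroblasts infected with luciferase-reporter HCMV at MOI 1 PFU/cell, compounds at two doses. Luciferase measured 72 h post infection; normalized to buffer-only basal and Salinomycin (10uM) controls.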
Pf growth 48h: Primary qHTS for delayed death inhibitors of the malarial parasite plastid, 48 hour incubation. P. falciparum luciferase growth in erythrocytes, 48 h. Potency, µM (titrated, usually from 28.7 µM), without a hit: at the top dose activity change, negative = inhibition, usual class: inhibitors. actives 5.9% (n = 310,000); also: potency is read from the fitted curve at half-maximal effect
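In quantitative HTS format, infected erythrocytes bearing luciferase-reporter parasites were treated for a single generation at 37 C. Luminescence after adding detection reagent served as the growth measure.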
Pf growth 96h: Primary qHTS for delayed death inhibitors of the malarial parasite plastid, 96 hour incubation. P. falciparum luciferase reporter growth, 96 h. Potency, µM (highest dose often 28.7 µM), for the others: at the highest dose activity change, negative = inhibition, hits mostly inhibitors. actives 6.9% (n = 320,000); also: potency is read from the fitted curve at half-maximal effect
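Plates of compound plus infected erythrocytes (2% hematocrit, 0.05% parasitemia final) incubate 96 hours, 37 C, 5% CO2. Detection reagent added; reduced luminescence from the parasites' luciferase reporter flags inhibition.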
HCV inhibitor: qHTS Assay for Inhibitors of Hepatitis C Virus (HCV); Huh7.5.1 HCVcc-Cre infection, luciferase reporter, 44 h; Potency, µM (titrated, usually from 41.8 µM), inactives show at the top dose activity change, negative = inhibition, most hits filed as inhibitors; actives 3.4% (n = 340,000); AID 651820, 2012; also: potency is read from the fitted curve at half-maximal effect
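Luciferase read-out (15 sec integration) after a 15 min room-temperature substrate step quantifies HCVcc-Cre infection. Cells, 1,000 per well, had compound added 4 h post-plating, then virus at ~0.5 moi, and were cultured 44 h.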
* = called active by the depositor; [ ] = remark or other dose. Unless noted, calls follow the shape of the dose curve; as a rule, active = well fitted inhibition curve with a large enough effect; inconclusive = small, poorly fitted or top-dose-only effect, or another doubt; inactive = no such curve, though single readings can be large or run the other way. % is scaled to controls: 0 for no effect and ±100 for the full control effect.

Results for COc1cc(OC)c(OC)cc1/C=N/Nc1nc2ccccc2[nH]1 ?
HCMV antiviral: 3; Pf growth 48h: 1µM*; Pf growth 96h: 1.9µM*; HCV inhibitor: -8%

Results for CCOc1cccc(C2c3c(oc4ccc(F)cc4c3=O)C(=O)N2CCOC)c1 (stereo not drawn) ?
HCMV antiviral: -25

Results for CCc1nnc(NC(=O)c2ccc(S(=O)(=O)N3CCCCCC3)cc2)s1 ?
HCMV antiviral: -13; Pf growth 48h: 2%; HCV inhibitor: -4%

Results for CCCc1nn2c(=O)cc(COc3ccc(/C=C(\C#N)C(=O)Nc4ccccc4)cc3)nc2s1 ?
HCMV antiviral: 7

How did CCOc1ccc(NC(=O)c2ccc(F)c(S(=O)(=O)N(Cc3ccc(C(=O)OC)cc3)Cc3ccc(OC)c(OC)c3)c2)cc1 do in these assays?
HCMV antiviral: -9

How did Cc1ccc(C)c(CN2C(=O)c3ccccc3S(=O)c3ccc(C(=O)NCCC4=CCCCC4)cc32)c1 (stereo not drawn) do in these assays?
HCMV antiviral: -13

Results for Cc1cc(O)c(C(C)C)cc1NC1=NS(=O)(=O)c2ccccc21 ?
HCMV antiviral: -72*; Pf growth 48h: -5%; Pf growth 96h: 25%; HCV inhibitor: -3%

How did CCOc1ccc(-c2cc(CCCC(=O)NCCc3ccc(OCC)c(OCC)c3)no2)cc1 do in these assays?
HCMV antiviral: -39

What do the screens show for `CCC(=O)N1CCc2cc(Br)cc(S(=O)(=O)N3CCCCCC3)c21`?
HCMV antiviral: 5; Pf growth 48h: 2.9µM*; Pf growth 96h: inconclusive; HCV inhibitor: inconclusive

Results for Cc1ccccc1NC(=O)CSc1nc2ccccc2c2nc(CCn3cncc3C)nn12 ?
HCMV antiviral: -19; Pf growth 48h: -22%; Pf growth 96h: -4%; HCV inhibitor: inconclusive

Results for CCOc1ccc(-c2nc(CSCC(=O)NC3CCCc4ccccc43)c(C)o2)cc1 (stereo not drawn) ?
HCMV antiviral: -24; Pf growth 96h: 13µM*; HCV inhibitor: 18µM*

What do the screens show for `COc1cccc(-c2csc(NC(=O)Nc3ccccc3)n2)c1`?
HCMV antiviral: inconclusive; Pf growth 48h: 9%[0.00184 µM]; Pf growth 96h: inconclusive; HCV inhibitor: 11µM*

Results for Nc1cc(-c2ccc(OC(F)(F)F)cc2)nn1-c1ccc(Cl)c(Cl)c1 ?
HCMV antiviral: -66*; Pf growth 48h: -7%; Pf growth 96h: -10%; HCV inhibitor: -1%

Results for Cc1nc2ccccc2nc1OCC(=O)Nc1ccc2ccccc2c1 ?
HCMV antiviral: 40; Pf growth 48h: -29%; Pf growth 96h: inconclusive; HCV inhibitor: inconclusive

Results for Cc1ccc(C)c(CN2C(=O)c3ccccc3S(=O)(=O)c3ccc(C(=O)Nc4cc(F)ccc4F)cc32)c1 ?
HCMV antiviral: 14

How did CCc1ccc(NC(=O)C2CCN(C(=O)N3CC(CC)Oc4ccccc43)CC2)cc1 (stereo not drawn) do in these assays?
HCMV antiviral: 64

How did CCC(C)Nc1nc(N)c([N+](=O)[O-])c(NC2CCCCC2)n1 (stereo not drawn) do in these assays?
HCMV antiviral: 113; Pf growth 48h: inconclusive; Pf growth 96h: inconclusive; HCV inhibitor: inconclusive

Results for COc1ccc(-n2nc(C(=O)N3CCN(c4cccc(C(F)(F)F)c4)CC3)c3c4ccccc4n(C)c3c2=O)cc1Cl ?
HCMV antiviral: 14

How did CN=C1C=CC(=C(c2ccc(N(C)C)cc2)c2ccc(N(C)C)cc2)C=C1 do in these assays?
Pf growth 48h: 0.21µM*; Pf growth 96h: 1.1µM*

How did COc1ccc(-c2nc3cc(C(C)C)ccc3o2)cc1NC(=O)c1ccccc1[N+](=O)[O-] do in these assays?
HCMV antiviral: -8

Results for CCOc1c(Br)ccc2c1sc1nc[nH]c(=O)c12 ?
HCMV antiviral: -23; Pf growth 48h: -2%; Pf growth 96h: 9.3µM*; HCV inhibitor: -7%

How did Cc1ccccc1OCC(=O)Nc1ccc(N2CCOCC2)cc1N1CCOCC1 do in these assays?
HCMV antiviral: -25; Pf growth 48h: 9.3µM*; Pf growth 96h: inconclusive; HCV inhibitor: inconclusive

How did O=C(C1COc2ccccc2O1)N(Cc1cccnc1)c1nc2ccc(Cl)cc2s1 (stereo not drawn) do in these assays?
HCMV antiviral: 5

Results for CCc1nnc(NC(=O)Cc2ccc(S(=O)(=O)N3CCCCC3)cc2)s1 ?
HCMV antiviral: -10; Pf growth 48h: 12µM*; Pf growth 96h: 12µM*; HCV inhibitor: 12%

Results for O=C(NCCc1ccc(Cl)cc1)c1ccc(CSCc2ccc(Cl)cc2)o1 ?
HCMV antiviral: -30

What do the screens show for `CCC(=O)N1CCN(c2ccccc2NC(=O)COc2ccc(C(C)C)cc2)CC1`?
HCMV antiviral: inconclusive; Pf growth 48h: 10µM*; Pf growth 96h: inconclusive; HCV inhibitor: inconclusive

How did O=C(c1ccc(Br)cc1)c1cc([N+](=O)[O-])ccc1N1CCCCC1 do in these assays?
HCMV antiviral: -91*; Pf growth 48h: inconclusive; Pf growth 96h: inconclusive; HCV inhibitor: inconclusive

What do the screens show for `OC(c1ccc(Cl)cc1Cl)C(Cc1cccnc1)n1cncn1` (stereo not drawn)?
HCMV antiviral: -14; Pf growth 48h: inconclusive; Pf growth 96h: 13µM*; HCV inhibitor: 11%

Results for CCOC(=O)c1cccc(NC(=O)c2cc(CN3CCOCC3)on2)c1 ?
HCMV antiviral: 14

How did CC(C)c1ccc(C2c3[nH]c4ccccc4c3C[C@H]3C(=O)N(c4ccccc4C(=O)N4CCC[C@H]4C(=O)O)C(=O)N23)cc1 (stereo partly drawn) do in these assays?
HCMV antiviral: -22; Pf growth 48h: 6.6µM*; Pf growth 96h: inconclusive; HCV inhibitor: 4%

What do the screens show for `COCCn1c(C)cc(O)c(C(c2ccccc2)N2CCN(c3ccccc3F)CC2)c1=O` (stereo not drawn)?
HCMV antiviral: 9

What do the screens show for `CCS(=O)(=O)N1Cc2ccccc2CC1C(=O)Nc1nnc(SCc2ccc(C#N)cc2)s1` (stereo not drawn)?
HCMV antiviral: -66*; Pf growth 48h: -16%; Pf growth 96h: -9%; HCV inhibitor: -12%

Results for CCCCc1nnc(NC(=O)Cc2ccc(S(=O)(=O)N3CCOCC3)s2)s1 ?
HCMV antiviral: 0; Pf growth 48h: 10µM*; Pf growth 96h: inconclusive; HCV inhibitor: 1%

How did CCCCN1C(=O)CN(C2CCCCCC2)C(=O)C1c1ccc(OCCC)c(OC)c1 (stereo not drawn) do in these assays?
HCMV antiviral: -15

Results for CNC(=O)COc1coc(CN2CCN(c3ccccc3)CC2)cc1=O ?
HCMV antiviral: -5; Pf growth 48h: 7%; Pf growth 96h: -14%; HCV inhibitor: -3%

Bioassay records from PubChem.
